Experimental data taken from PubChem BioAssay.
Several values for one entry are separate records, joined by “and”; a condition that tells them apart may be missing. Equal values may be shown once. For some assays here: Results with a measured potency or affinity are listed apart. Activity calls are given as the source filed them.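 Rule for the calls, unless noted: active = thallium flux through the channel raised or lowered by more than 3 SD from vehicle-only wells, actives on both sides; inactive = the rest.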

How the values were obtained:
[1] = blockers of polyQ-driven CASP3 activation – cell-based (AID 1583); conditions: polyglutamine-induced caspase-3 activation, cell assay; stronger effect = higher value;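 tested at 10 µM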
[2] = yeast 75Q aggregation reduction – 75Q-TubU reporter (AID 1593); conditions: Yeast 75Q polyglutamine aggregation reporter
[3] = blockers of cytochrome c efflux from mitochondria – biochemical, purified mitochondria (AID 1603); conditions: stronger effect = lower value;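 note: mouse liver mitochondria challenged with calcium chloride; signal normalized to the plate average as 100%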
[4] = polyglutamine aggregate formation blockers (AID 1604); conditions: polyglutamine-induced protein aggregation inhibition assay; stronger effect = higher value; tested at 2.5 µM
[5] = glutamate transport activators, MN-1 cells, MN-1 cell line (AID 1612); conditions: MN-1 motor neuron cells, stronger effect = higher value;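 note: tested at 1 µM final; 0% = mean of DMSO vehicle wells on each plate; positive means more glutamate uptake than control and negative means less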
[6] = 75Q-TubH aggregate inhibition, S. cerevisiae, yeast (AID 1616); conditions: S. cerevisiae 75Q-TubH polyglutamine aggregation suppression; stronger effect = higher value
[7] = compounds altering circadian rhythm period length – cell-based, LOPAC library, luminescence reporter (AID 2774; call rule not given here;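 note: values are relative to mean of DMSO wells on each plate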); conditions: circadian reporter cells, at 7 µM, actives lie on both sides
[8] = test system: Hepatitis C virus NS3 helicase; assay: blockers of NS3h binding to ssDNA – biochemical, fluorescence polarization, LOPAC1280 library, primary screen (AID 687035; in the data active = inhibition above about 37%); conditions: Purified HCV NS3 helicase, Cy5-dT15 ssDNA binding fluorescence polarization; stronger effect = higher value; concentration not given here
[9] = compounds altering Cy5-DNA-NS3h complex signal – biochemical, LOPAC1280, artefact control for HCV NS3 helicase inhibitor project (AID 687037; call rule not given here); conditions: Cy5-DNA-NS3h complex fluorescence interference counterscreen
[10] = signal quenchers or enhancers, Cy5 substrate/SSB – biochemical, NIH Clinical Collection, E. coli SSB, artefact control for HCV NS3 helicase inhibitor project (AID 743268; call rule not given here); conditions: Cy5-oligo bound E. coli SSB, fluorescence interference
[11] = test system: Hepatitis C virus NS3 helicase; assay: blockers of NS3h binding to DNA – biochemical, fluorescence polarization, NIH Clinical Collection, primary screen (AID 743270; call rule not given here); conditions: NS3 helicase binding to Cy5-dT15 DNA, stronger effect = higher value, concentration not given here
[12] = biological target: Single-stranded DNA-binding protein (Escherichia coli (strain K12)) (UniProt P0AGE0); assay: SSB-ssDNA binding inhibitors – biochemical, fluorescence polarization, NIH Clinical Collection, counter-screen for HCV NS3 helicase inhibitor project (AID 743271; in the data active = inhibition above about 28%); conditions: E. coli SSB-DNA binding, stronger effect = higher value, concentration not given here
[13] = compounds distorting NS3 helicase fluorescence signal – biochemical, NIH Clinical Collection, artefact control for HCV NS3 helicase inhibitor project (AID 743272; call rule not given here;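 note: HCV NS3 helicase with a Cy5 labelled single stranded DNA probe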); conditions: fluorescence interference counterscreen, HCV NS3 helicase assay; stronger effect = lower value
[14] = test system: F380Y; assay: BK channel mutant inhibitors and activators – cell-based, U2OS BacMam, thallium flux, beta subunits, selectivity assay, profiling panel (AID 1259406); conditions: U2OS BacMam BK variants, at 30 µM;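 note: initial slope of Thallos dye fluorescence rise after thallium is added; log ratio against the mean of 0.3% DMSO vehicle wells on the same plate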
[15] = test system: F380Y/beta2Delta; assay: as above; conditions: U2OS BacMam BK variants, at 30 µM
[16] = biological target: Calcium-activated potassium channel subunit alpha-1 (Homo sapiens) + Leucine-rich repeat-containing protein 26 (Homo sapiens) (UniProt Q12791+Q2I0M4); assay: as above; conditions: U2OS BacMam BK variants, F380Y/Slo1WT/gamma1, at 30 µM
Chain of Calcium-activated potassium channel subunit alpha-1 (Homo sapiens) + Leucine-rich repeat-containing protein 26 (Homo sapiens) (Q2I0M4 whole entry, looked up, one chain of several): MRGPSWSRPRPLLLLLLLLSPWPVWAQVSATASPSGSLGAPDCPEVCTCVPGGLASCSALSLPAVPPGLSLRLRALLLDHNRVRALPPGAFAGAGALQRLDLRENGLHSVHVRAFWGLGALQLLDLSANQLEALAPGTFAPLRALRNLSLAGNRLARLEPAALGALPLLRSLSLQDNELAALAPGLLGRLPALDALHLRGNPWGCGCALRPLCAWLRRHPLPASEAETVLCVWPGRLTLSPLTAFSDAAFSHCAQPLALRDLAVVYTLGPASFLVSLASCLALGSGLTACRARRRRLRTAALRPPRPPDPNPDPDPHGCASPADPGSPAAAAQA

[17] = test system: R275C; assay: as above; conditions: U2OS BacMam BK variants, at 30 µM
[18] = test system: R275C/beta1; assay: as above; conditions: U2OS BacMam BK variants, at 30 µM
[19] = test system: R275C/beta2Delta; assay: as above; conditions: U2OS BacMam BK variants, at 30 µM
[20] = restoration of touch response, mutant HTT neurons – whole organism, C. elegans mechanosensory neurons, N-terminal huntingtin (AID 1599); conditions: C. elegans polyQ-huntingtin mechanosensory neurons, stronger effect = higher value

Row | SMILES | inhibition [1] [%] | score [2] | cytochrome c release ratio [3] | inhibition of aggregation [4] [%] | glutamate uptake change [5] [%] | aggregation suppression score [6] | period change [7] | inhibition [8] | fluorescence ratio (interference) [9] | fluorescence ratio [10] | inhibition [11] | inhibition [12] | fluorescence ratio [13] | log fold change Tl+ flux [14] | log fold change Tl+ flux [15] | log fold change Tl+ flux [16] | log fold change Tl+ flux [17] | log fold change Tl+ flux [18] | log fold change Tl+ flux [19] | rescue above control [20]
1 | CN1CCN(C2=Nc3cc(Cl)ccc3Nc3ccccc32)CC1 | -23.8 | 1.19 | 1.52 | 65.4 | -8.51 | 1.14 | 0.13 h (inactive) | -3% (inactive) | 1 (inactive) | 1.04 (inactive) | -2.27% (inactive) | -3.53% (inactive) | 1.01 (inactive) | 0.296 (active) | 0.389 (active) | 0.0716 (inactive) | 0.0716 (inactive) | 0.156 (active) | 0.106 (active) | –
2 | CN/C(=C\[N+](=O)[O-])NCCSCc1ccc(CN(C)C)o1 | 6.1 | 1.61 | 0.8 | 71.9 | -10.5 | 1.66 | 0.16 h (inactive) | -3% (inactive) | 0.9 (inactive) | 0.103 (active) | 0.45% (inactive) | 6.39% (inactive) | 0.89 (inactive) | -0.0669 (inactive) | 0.0319 (inactive) | -0.0244 (inactive) | 0.017 (inactive) | 0.0242 (inactive) | -0.00414 (inactive) | -10.5
3 | CC(C(=O)O)c1cccc(C(=O)c2ccccc2)c1 (stereo unspecified) | -50.9 | 1.03 | 1.12 | 74.7 | -7.92 | 0.564 | -0.125 h (inactive) | -5% (inactive) | 1 (inactive) | – | -1.36% (inactive) | 1.05% (inactive) | 0.96 (inactive) | 0.0438 (inactive) | 0.023 (inactive) | 0.0363 (inactive) | -0.00546 (inactive) | -0.000822 (inactive) | -0.0306 (inactive) | 17.1
4 | COc1ccc2cc([C@H](C)C(=O)O)ccc2c1 | -27.8 | 0.32 | 0.95 | 74 | 6.08 | 0.196 | -0.095 h (inactive) | -6% (inactive) | 1 (inactive) | – | – | – | – | 0.000985 (inactive) | 0.00769 (inactive) | 0.0442 (inactive) | -0.0405 (inactive) | -0.0361 (inactive) | -0.0194 (inactive) | -11.2
5 | O=C(CCCN1CCC(O)(c2ccc(Cl)cc2)CC1)c1ccc(F)cc1 | -12.1 | 1.43 | 1.55 | 81.4 | 6.85 | 1.09 | 0.015 h (inactive) | -3% (inactive) | 1 (inactive) | 0.91 (inactive) | -12.4% (inactive) | 1.18% (inactive) | 0.89 (inactive) | 0.00184 (inactive) | 0.0376 (inactive) | -0.0288 (inactive) | -0.231 (active) | 0.104 (active) | -0.165 (active) | 27.6
6 | COC(=O)C1=C(C)NC(C)=C(C(=O)OCCN(C)Cc2ccccc2)C1c1cccc([N+](=O)[O-])c1 (stereo unspecified) | 5.3 | 1.16 | 1.07 | 11.1 | -14.8 | 0.61 | -0.09 h (inactive) | 3% (inactive) | 1 (inactive) | 1.15 (inactive) | -1.36% (inactive) | 7.91% (inactive) | 0.91 (inactive) | -0.089 (inactive) | -0.158 (active) | -0.059 (inactive) | -0.031 (inactive) | -0.044 (inactive) | 0.0144 (inactive) | 19.4
7 | CC(C)(C)CC(C)(C)c1ccc(OCCOCC[N+](C)(C)Cc2ccccc2)cc1 | 70.8 | -0.06 | 15.9 | 58.6 | -11.3 | -0.0343 | – | – | – | – | – | – | – | – | – | – | – | – | – | 0
8 | O=C(NCC1CCCCN1)c1cc(OCC(F)(F)F)ccc1OCC(F)(F)F (stereo unspecified) | – | – | – | – | – | – | 0.075 h (inactive) | – | – | 1.08 (inactive) | -15% (inactive) | 19.4% (inactive) | 0.81 (inactive) | – | – | – | – | – | – | –
9 | Clc1ccccc1CN1CCc2sccc2C1 | – | – | – | – | – | – | – | – | – | – | – | – | – | -0.26 (active) | -0.214 (active) | -0.00222 (inactive) | -0.105 (inactive) | -0.145 (active) | -0.13 (active) | –
10 | O=C(O)c1cn(C2CC2)c2cc(N3CCNCC3)c(F)cc2c1=O | 8.05 | 1.22 | 1.03 | 20.6 | -1.59 | 1.3 | – | – | – | – | – | – | – | – | – | – | – | – | – | 13.4
11 | CC(C)(C(=O)O)c1ccc(C(O)CCCN2CCC(C(O)(c3ccccc3)c3ccccc3)CC2)cc1 (stereo unspecified) | – | – | – | – | – | – | 0.08 h (inactive) | -1% (inactive) | 1.1 (inactive) | 1.07 (inactive) | -4.09% (inactive) | 1.05% (inactive) | 1.04 (inactive) | -0.178 (active) | -0.00892 (inactive) | 0.0201 (inactive) | 0.00746 (inactive) | -0.0122 (inactive) | -0.0184 (inactive) | –
12 | CC(C)(C)c1ccc(C(O)CCCN2CCC(C(O)(c3ccccc3)c3ccccc3)CC2)cc1 (stereo unspecified) | 70.6 | 0.48 | 4.87 | 4.76 | -7.35 | 0.868 | 0.22 h (inactive) | -3% (inactive) | 0.9 (inactive) | – | – | – | – | – | – | – | – | – | – | –
13 | CN1[C@@H]2CC(OC(=O)[C@H](CO)c3ccccc3)C[C@H]1[C@@H]1O[C@@H]12 (stereo partly specified) | – | – | – | – | – | – | – | – | – | 0.95 (inactive) | -1.98% (inactive) | 1.44% (inactive) | 0.9 (inactive) | – | – | – | – | – | – | –
14 | CC(C)n1c(/C=C/[C@@H](O)C[C@@H](O)CC(=O)O)c(-c2ccc(F)cc2)c2ccccc21 | – | – | – | – | – | – | – | – | – | 1.05 (inactive) | -2.27% (inactive) | 2.57% (inactive) | 1.03 (inactive) | 0.0848 (inactive) | 0.0465 (inactive) | 0.11 (active) | -0.0365 (inactive) | 0.145 (active) | 0.135 (active) | –
15 | O=C(O)COCCN1CCN(C(c2ccccc2)c2ccc(Cl)cc2)CC1 (stereo unspecified) | – | – | – | – | – | – | – | -1% (inactive) | 1 (inactive) | – | -12.3% (inactive) | -1.24% (inactive) | 1.01 (inactive) | 0.0594 (inactive) | 0.0743 (active) | 0.0148 (inactive) | 0.0304 (inactive) | 0.109 (inactive) | 0.056 (inactive) | –
16 | C[N+]1(C)CCC(OC(=O)C(O)(c2ccccc2)C2CCCC2)C1 (stereo unspecified) | – | – | – | – | – | – | – | – | – | 1.05 (inactive) and 1.06 (inactive) | 2.77% (inactive) and 0.45% (inactive) | 1.44% (inactive) and 1.81% (inactive) | 1.05 (inactive) and 1 (inactive) | -0.0314 (inactive) and -0.0508 (inactive) | 0.0168 (inactive) and -0.0515 (inactive) | -0.0241 (inactive) and -0.0355 (inactive) | -0.0259 (inactive) and -0.0857 (inactive) | 0.0143 (inactive) and 0.0309 (inactive) | 0.0449 (inactive) and -0.0318 (inactive) | –
17 | Cc1ccc(/C(=C\CN2CCCC2)c2ccccn2)cc1 | 21.1 | 1.45 | 1.11 | 23.8 | -7.2 | 0.939 | 0.045 h (inactive) | 1% (inactive) | 1 (inactive) | – | – | – | – | – | – | – | – | – | – | -10.7
